What was measured:
Test in all cases: log2 ratio of Biotin-Ahx-Ub-VS probe labelling (fragment/DMSO); higher = less target engagement (more negative = stronger competition), active = hit call of the paper (q ≤ 0.05, log2 ratio ≤ -1)
Conditions in all cases: compound concentration: 200 uM; treatment time: 3 h
USP34 = USP34 (UniProt Q70CQ2)
Outline: (§1)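 Triplicate samples of HEK293T lysate, 495 µg each, received fragment at 200 µM or vehicle for 3 h, followed by Biotin-Ahx-Ub-VS (0.5 µM final) for 1 h. After NeutrAvidin enrichment of labelled DUBs and LysC/trypsin digestion, peptides were run by diaPASEF LC-MS/MS. The values are average log2 fragment/vehicle ratios from global-median-normalised Spectronaut label-free quantities, tested by unpaired t-test on proteins having ≥2 unique peptides.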

USP36 = target: T1, USP36 (UniProt Q9P275)
T1 sequence (whole entry): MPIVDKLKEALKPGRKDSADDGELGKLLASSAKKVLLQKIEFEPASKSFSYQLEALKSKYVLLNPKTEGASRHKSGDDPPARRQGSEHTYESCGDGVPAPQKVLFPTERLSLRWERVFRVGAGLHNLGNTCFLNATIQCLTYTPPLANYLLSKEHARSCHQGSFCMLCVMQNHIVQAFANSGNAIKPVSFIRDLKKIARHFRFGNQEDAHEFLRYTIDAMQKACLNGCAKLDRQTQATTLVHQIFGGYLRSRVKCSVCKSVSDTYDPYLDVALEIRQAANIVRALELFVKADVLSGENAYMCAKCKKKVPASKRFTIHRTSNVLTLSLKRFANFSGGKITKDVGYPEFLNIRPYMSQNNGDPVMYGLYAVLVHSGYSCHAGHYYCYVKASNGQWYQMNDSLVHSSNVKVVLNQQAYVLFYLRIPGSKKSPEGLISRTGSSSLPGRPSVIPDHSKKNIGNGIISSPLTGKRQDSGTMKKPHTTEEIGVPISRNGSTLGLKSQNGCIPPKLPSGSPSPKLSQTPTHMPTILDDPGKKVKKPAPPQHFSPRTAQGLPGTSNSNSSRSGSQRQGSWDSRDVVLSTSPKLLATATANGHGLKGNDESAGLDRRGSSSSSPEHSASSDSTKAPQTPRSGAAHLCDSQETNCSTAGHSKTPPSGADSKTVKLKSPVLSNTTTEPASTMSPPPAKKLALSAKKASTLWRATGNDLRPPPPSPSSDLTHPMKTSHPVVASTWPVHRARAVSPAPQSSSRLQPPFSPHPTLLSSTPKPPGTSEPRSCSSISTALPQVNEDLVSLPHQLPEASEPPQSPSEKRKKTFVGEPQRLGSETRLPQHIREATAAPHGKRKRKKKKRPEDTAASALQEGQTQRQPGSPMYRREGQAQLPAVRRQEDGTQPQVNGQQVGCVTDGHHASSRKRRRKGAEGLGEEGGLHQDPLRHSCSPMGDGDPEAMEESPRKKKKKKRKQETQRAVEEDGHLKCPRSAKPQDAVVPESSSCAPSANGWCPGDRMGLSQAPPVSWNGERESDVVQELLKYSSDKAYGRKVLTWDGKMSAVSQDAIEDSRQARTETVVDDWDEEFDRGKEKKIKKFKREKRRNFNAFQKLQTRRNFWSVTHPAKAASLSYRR
Outline: as §1

USP38 = target: T2, USP38 (UniProt Q8NB14)
T2 sequence (whole entry): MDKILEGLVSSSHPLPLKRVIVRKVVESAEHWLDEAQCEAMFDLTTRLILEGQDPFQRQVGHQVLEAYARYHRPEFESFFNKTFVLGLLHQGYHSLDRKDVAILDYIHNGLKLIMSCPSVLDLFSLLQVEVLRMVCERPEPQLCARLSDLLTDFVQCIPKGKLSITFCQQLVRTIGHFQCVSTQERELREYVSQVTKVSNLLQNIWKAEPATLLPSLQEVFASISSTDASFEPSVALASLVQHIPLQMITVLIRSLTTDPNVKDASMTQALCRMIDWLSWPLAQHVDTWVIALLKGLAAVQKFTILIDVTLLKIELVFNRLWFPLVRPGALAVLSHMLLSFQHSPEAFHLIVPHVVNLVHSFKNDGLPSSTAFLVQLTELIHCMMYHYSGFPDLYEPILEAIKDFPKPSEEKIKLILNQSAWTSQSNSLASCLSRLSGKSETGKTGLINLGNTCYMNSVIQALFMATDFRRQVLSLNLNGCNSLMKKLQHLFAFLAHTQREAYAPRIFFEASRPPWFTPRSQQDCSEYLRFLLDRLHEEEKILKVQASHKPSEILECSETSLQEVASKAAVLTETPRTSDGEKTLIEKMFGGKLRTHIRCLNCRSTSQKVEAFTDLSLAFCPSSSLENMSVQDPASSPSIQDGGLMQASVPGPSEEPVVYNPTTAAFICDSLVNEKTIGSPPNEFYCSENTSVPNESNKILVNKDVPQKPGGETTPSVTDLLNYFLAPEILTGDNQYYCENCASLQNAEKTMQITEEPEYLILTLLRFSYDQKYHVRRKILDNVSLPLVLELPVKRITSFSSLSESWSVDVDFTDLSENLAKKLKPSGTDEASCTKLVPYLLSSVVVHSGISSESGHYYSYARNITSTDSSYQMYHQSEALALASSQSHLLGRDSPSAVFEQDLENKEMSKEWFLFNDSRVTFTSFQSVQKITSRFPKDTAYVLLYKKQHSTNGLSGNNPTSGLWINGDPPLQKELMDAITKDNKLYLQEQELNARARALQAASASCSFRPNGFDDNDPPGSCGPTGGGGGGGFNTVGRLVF
Outline: as §1

USP39 = target: T3, USP39 (UniProt Q53GS9)
T3 sequence (whole entry): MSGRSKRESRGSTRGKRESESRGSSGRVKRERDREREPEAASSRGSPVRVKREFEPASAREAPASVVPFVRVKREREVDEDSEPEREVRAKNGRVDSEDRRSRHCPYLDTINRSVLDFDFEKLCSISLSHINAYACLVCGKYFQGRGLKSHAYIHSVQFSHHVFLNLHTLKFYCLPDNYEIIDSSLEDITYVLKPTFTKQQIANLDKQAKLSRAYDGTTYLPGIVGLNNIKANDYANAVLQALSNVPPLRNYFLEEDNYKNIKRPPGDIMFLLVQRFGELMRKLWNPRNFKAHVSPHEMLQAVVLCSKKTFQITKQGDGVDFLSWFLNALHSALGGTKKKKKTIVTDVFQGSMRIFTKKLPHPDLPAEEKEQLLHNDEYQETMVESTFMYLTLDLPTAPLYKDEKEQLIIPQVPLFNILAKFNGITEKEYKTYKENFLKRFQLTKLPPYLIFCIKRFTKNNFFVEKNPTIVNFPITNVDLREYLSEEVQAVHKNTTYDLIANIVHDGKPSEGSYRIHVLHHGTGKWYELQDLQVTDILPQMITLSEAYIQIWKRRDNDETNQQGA
Outline: as §1

USP4 = target: T4, USP4 (UniProt Q13107)
T4 sequence (whole entry): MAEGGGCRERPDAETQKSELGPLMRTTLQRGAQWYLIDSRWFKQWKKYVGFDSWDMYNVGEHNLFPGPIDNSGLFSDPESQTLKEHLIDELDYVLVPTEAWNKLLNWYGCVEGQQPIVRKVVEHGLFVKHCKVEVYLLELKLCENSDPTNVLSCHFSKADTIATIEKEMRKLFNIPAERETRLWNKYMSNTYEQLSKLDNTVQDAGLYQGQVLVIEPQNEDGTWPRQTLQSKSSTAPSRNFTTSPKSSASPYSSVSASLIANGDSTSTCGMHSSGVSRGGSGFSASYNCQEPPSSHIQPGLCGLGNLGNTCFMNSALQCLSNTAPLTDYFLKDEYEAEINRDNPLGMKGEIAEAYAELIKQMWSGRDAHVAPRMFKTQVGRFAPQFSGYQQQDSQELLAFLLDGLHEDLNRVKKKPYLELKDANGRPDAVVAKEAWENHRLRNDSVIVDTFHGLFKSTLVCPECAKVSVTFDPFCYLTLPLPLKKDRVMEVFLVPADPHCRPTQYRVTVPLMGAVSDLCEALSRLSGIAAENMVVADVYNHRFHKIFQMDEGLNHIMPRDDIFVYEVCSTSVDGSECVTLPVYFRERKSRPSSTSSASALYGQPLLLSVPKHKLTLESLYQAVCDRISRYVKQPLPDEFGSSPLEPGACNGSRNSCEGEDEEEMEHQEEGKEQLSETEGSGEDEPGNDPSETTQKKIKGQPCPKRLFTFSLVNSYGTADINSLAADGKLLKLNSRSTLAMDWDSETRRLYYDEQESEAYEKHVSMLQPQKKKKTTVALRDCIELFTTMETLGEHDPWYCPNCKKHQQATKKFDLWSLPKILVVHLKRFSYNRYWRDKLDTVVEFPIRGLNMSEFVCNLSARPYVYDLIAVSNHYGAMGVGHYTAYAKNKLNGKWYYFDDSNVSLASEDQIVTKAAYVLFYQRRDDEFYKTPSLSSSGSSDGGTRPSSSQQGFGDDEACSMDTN
Outline: as §1

Measured: log2 ratio of Biotin-Ahx-Ub-VS probe labelling

Sequence of USP34 (Q70CQ2 whole entry, the tested form may be a part): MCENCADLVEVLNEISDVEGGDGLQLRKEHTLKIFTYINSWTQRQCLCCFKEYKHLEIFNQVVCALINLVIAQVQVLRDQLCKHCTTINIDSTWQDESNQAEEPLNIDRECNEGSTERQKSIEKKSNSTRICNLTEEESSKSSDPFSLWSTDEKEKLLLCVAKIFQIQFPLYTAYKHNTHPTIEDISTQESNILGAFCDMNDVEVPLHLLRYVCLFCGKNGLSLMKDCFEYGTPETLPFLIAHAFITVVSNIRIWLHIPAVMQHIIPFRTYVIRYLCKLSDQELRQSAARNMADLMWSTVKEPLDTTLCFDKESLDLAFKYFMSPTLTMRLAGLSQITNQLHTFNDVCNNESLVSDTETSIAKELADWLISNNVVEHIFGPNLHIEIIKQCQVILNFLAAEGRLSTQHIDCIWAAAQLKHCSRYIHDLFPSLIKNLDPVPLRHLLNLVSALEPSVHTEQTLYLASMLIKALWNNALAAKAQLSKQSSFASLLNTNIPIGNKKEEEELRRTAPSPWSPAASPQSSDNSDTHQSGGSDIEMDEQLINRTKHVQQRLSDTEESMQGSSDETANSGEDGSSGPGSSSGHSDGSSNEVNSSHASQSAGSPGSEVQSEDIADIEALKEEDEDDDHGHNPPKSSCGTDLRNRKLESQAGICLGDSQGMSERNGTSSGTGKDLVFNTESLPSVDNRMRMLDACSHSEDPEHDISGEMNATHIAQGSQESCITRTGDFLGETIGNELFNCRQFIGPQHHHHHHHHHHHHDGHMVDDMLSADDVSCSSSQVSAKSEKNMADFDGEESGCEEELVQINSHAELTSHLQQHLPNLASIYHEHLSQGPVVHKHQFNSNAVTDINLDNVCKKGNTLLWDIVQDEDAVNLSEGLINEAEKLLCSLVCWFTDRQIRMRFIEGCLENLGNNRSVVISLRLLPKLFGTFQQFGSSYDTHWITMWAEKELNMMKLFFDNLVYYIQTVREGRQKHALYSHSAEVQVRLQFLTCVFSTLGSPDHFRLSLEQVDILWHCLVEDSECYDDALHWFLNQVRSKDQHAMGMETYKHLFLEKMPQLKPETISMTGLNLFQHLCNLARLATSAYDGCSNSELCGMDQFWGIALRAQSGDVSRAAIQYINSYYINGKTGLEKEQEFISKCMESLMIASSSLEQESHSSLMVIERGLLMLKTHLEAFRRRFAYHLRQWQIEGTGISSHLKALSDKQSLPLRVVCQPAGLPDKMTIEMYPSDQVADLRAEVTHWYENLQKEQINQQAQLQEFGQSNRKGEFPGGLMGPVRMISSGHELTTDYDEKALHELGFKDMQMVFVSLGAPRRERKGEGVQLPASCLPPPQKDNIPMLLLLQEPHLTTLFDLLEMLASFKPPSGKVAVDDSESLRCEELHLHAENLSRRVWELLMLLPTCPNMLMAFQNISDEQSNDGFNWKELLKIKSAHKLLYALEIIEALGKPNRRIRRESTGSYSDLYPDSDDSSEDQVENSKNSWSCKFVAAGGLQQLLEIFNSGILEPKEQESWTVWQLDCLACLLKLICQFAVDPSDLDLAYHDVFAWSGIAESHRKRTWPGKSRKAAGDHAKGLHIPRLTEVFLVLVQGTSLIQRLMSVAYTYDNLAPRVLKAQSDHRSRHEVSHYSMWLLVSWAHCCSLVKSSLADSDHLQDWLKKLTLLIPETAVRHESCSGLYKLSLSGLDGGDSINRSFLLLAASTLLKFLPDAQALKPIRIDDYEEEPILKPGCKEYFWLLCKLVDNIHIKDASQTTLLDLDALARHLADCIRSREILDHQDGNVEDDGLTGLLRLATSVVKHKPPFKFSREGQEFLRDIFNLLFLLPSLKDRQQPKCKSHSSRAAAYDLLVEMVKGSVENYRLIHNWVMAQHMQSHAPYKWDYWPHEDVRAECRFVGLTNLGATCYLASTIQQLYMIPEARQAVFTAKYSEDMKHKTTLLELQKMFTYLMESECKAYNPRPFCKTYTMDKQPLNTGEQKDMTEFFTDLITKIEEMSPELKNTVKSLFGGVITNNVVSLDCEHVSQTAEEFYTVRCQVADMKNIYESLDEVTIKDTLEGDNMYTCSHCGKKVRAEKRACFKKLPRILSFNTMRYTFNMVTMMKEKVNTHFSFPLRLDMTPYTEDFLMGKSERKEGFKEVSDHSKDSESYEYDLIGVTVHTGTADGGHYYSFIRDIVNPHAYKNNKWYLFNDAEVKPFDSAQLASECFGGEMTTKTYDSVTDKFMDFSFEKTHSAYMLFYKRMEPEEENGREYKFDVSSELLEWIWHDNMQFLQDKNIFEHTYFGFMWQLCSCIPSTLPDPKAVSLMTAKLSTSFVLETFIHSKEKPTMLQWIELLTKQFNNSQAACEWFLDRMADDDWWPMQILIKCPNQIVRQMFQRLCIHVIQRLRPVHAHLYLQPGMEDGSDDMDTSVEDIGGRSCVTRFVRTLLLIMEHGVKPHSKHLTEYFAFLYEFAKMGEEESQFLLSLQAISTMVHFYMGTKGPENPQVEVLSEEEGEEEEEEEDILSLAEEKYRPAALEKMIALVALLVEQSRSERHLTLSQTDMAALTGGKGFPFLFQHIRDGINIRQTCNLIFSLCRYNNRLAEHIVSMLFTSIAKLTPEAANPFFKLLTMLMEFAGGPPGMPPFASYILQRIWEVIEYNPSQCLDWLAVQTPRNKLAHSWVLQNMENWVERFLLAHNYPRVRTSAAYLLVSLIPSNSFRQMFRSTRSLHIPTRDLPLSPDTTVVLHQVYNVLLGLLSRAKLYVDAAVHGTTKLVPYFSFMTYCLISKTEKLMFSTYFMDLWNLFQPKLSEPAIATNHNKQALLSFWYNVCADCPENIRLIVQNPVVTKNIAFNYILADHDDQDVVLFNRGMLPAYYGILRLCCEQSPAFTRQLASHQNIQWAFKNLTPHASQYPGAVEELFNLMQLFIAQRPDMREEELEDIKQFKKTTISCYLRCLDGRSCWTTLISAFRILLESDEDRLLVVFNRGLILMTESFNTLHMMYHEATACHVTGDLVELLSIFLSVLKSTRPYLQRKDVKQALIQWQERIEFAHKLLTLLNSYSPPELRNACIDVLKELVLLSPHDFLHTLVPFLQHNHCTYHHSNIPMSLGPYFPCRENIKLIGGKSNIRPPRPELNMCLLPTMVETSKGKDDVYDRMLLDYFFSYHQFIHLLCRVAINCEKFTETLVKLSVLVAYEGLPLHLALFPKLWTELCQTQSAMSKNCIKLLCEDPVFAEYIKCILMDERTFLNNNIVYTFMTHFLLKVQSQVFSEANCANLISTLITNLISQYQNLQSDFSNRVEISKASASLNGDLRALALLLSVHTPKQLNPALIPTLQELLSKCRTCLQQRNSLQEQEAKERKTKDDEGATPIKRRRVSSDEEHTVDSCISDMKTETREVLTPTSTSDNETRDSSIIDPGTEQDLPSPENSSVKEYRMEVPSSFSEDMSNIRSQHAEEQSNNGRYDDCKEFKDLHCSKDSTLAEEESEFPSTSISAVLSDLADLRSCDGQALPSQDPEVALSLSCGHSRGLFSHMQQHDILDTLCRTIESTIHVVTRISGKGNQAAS

O=C(CCl)N1CCC(C(O)c2ccc(F)cc2)CC1 (stereo not given)
inactive: USP34 -0.0791 | USP36 0.299 | USP38 0.282 | USP39 0.453 | USP4 0.032

Source: the supplement of paper PMC11732987, “Enantioselective OTUD7B fragment discovery through chemoproteomics screening and high-throughput optimisation” (Communications Chemistry, 2025)
